Screens (PubChem)
The list is not random: actives were taken first. Their share in the collection is about 4.4%.
tim10-1 inh: inhibits growth of tim10-1 mutant yeast. S. cerevisiae tim10-1 ts strain growth, BacTiter-Glo, 24 h. inhibition, % at 20 µM. 330,000 compounds, 2.2% hits. AID 463190;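 active means inhibition of at least 40%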;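 further: mutant grown at 25 °C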
PfHsp90 set2: inhibits growth of yeast expressing Plasmodium falciparum Hsp90. S. cerevisiae expressing PfHsp90, BacTiter-Glo ATP, 48 h; yeast lacking PDR1 and PDR3 efflux regulators. inhibition, % at 9.4 µM. 310,000 compounds, 0.32% hits. AID 504621;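 active means every replicate shows inhibition above about 80%, whatever the replicate mean, limit read from the data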
Mot1-301 SUMO: blocks SUMOylation pathway, rescuing yeast Mot1-301 growth. 320,000 compounds, 1% hits. growth rescue, % at 18.8 µM. S. cerevisiae Mot1-301 growth rescue, ATP luminescence, 38.5C; percent above DMSO median, 100 means doubled;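 active means every valid replicate shows activation above 250% relative to neutral control wells; inactive means the rest, any valid replicate at or below 250%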
TIM10 inh: growth inhibitors of TIM10 yeast strain. inhibition, % at 10 µM. S. cerevisiae TIM10 strain growth, BacTiter-Glo luminescence, 24 h. AID 463195. 330,000 compounds, 1.4% hits;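 active means inhibition of 40% or more at the single tested concentration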;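 further: wild-type TIM10 isogenic control strain grown at permissive 25 °C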
tim23-1 inh: tim23-1 yeast growth inhibition; S. cerevisiae tim23-1 growth, BacTiter-Glo luminescence, 24 h; inhibition, % at 20 µM; 330,000 compounds, 1.3% hits; AID 463212;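 active means growth inhibition of the mutant yeast at or above 50%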;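 further: temperature-sensitive mutant grown at 25 °C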
tim23-1 conf: confirmation of tim23-1 mutant yeast growth inhibitors; shares compounds with tim23-1 inh; S. cerevisiae tim23-1 growth, BacTiter-Glo luminescence, 24 h; inhibition, % at 20 µM; 4,400 compounds, 83% hits;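 active means inhibition above about 39% in either of two replicate wells at 20 µM, limit read from the data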;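 further: temperature-sensitive tim23-1 mutant grown at 25 °C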
Numbers stand for hits.

For O=Cc1ccccc1OCCOc1ccccc1C=O the results were tim10-1 inh inactive, PfHsp90 set2 inactive, Mot1-301 SUMO inactive, TIM10 inh inactive, tim23-1 inh 85 and tim23-1 conf 78.
`Cc1nn(-c2cccc(Cl)c2)nc1C(=O)Nc1cccc(C(=O)NC2CC2)c1` gave tim10-1 inh inactive, PfHsp90 set2 inactive, Mot1-301 SUMO inactive, TIM10 inh inactive and tim23-1 inh inactive.
Cc1ccc(S(=O)(=O)N2C[C@@H]3[C@H]4CC[C@H](C4)[C@@H]3[C@@H](C)[C@H]2c2ccco2)cc1 was read as tim10-1 inh inactive, PfHsp90 set2 inactive, TIM10 inh inactive, tim23-1 inh 50 and tim23-1 conf inactive.
CC(C)OC(=O)c1cccnc1SCc1cc(=O)n2ccccc2n1 was read as tim10-1 inh inactive, PfHsp90 set2 inactive, Mot1-301 SUMO inactive, TIM10 inh inactive, tim23-1 inh 65 and tim23-1 conf 44.
For CC(C)n1nc(C(=O)Nc2ccc3c(c2)OCO3)c2ccccc2c1=O the results were tim10-1 inh inactive, PfHsp90 set2 inactive, Mot1-301 SUMO inactive, TIM10 inh inactive and tim23-1 inh inactive.
Oc1c(Br)cc(Br)c(/C=N/n2c(-c3ccccc3)n[nH]c2=S)c1Br was read as tim10-1 inh inactive, PfHsp90 set2 119, Mot1-301 SUMO inactive, TIM10 inh inactive, tim23-1 inh 56 and tim23-1 conf 51.
For O=C(Nc1ccccc1Cl)c1cccc(NC(=O)c2cccs2)c1 the results were tim10-1 inh inactive, PfHsp90 set2 inactive, Mot1-301 SUMO inactive, TIM10 inh inactive, tim23-1 inh 59 and tim23-1 conf 63.
Screening O=C(CSc1nnc(-c2ccc(Br)cc2)o1)Nc1cccc(C(=O)O)c1 returned tim10-1 inh inactive, PfHsp90 set2 inactive, Mot1-301 SUMO inactive, TIM10 inh inactive and tim23-1 inh inactive.
Screening COc1ccc(CCC(=O)NC(C)C2CCCO2)cc1 (stereo unspecified) returned tim10-1 inh inactive, PfHsp90 set2 inactive, Mot1-301 SUMO inactive, TIM10 inh inactive and tim23-1 inh inactive.
`O=C(NCCCn1ccnc1)/C(=C\c1ccc(Br)cc1)NC(=O)c1ccccc1F` gave tim10-1 inh inactive, PfHsp90 set2 inactive, Mot1-301 SUMO inactive, TIM10 inh inactive and tim23-1 inh inactive.
CN(C)CCOC(=O)c1ccc2c(c1)S(=O)(=O)c1ccccc1C2=O was read as tim10-1 inh inactive, PfHsp90 set2 inactive, Mot1-301 SUMO inactive, TIM10 inh inactive and tim23-1 inh inactive.
O=[N+]([O-])c1ccc2[nH]nc(-c3ccccc3)c2c1 was read as tim10-1 inh inactive, PfHsp90 set2 inactive, Mot1-301 SUMO inactive, TIM10 inh inactive, tim23-1 inh 59 and tim23-1 conf inactive.
`CC(=O)N1CCN(S(=O)(=O)c2c(C)n(C)c(=O)n(C)c2=O)CC1` gave tim10-1 inh inactive, PfHsp90 set2 inactive, Mot1-301 SUMO inactive, TIM10 inh inactive and tim23-1 inh inactive.
`C(=N\Nc1nc2ccccc2s1)/c1cccs1` gave tim10-1 inh inactive, PfHsp90 set2 inactive, Mot1-301 SUMO inactive, TIM10 inh inactive, tim23-1 inh 59 and tim23-1 conf inactive.
Cc1ccc(-c2nc3c(Cl)cc(Cl)cc3c(=O)n2O)cc1 was read as tim10-1 inh inactive, PfHsp90 set2 inactive, Mot1-301 SUMO inactive, TIM10 inh inactive, tim23-1 inh 54 and tim23-1 conf 53.
For COc1ccc(/C=C2\COc3ccccc3C2=O)c(OC)c1 the results were tim10-1 inh inactive, PfHsp90 set2 inactive, Mot1-301 SUMO inactive, TIM10 inh inactive, tim23-1 inh 55 and tim23-1 conf 50.
`COc1ccc(CCn2c(C(C)C)nc3oc4ccccc4c(=O)c3c2=O)cc1` gave tim10-1 inh inactive, PfHsp90 set2 inactive, Mot1-301 SUMO inactive, TIM10 inh inactive, tim23-1 inh 51 and tim23-1 conf 41.
Screening COc1cc(/C=C2\C(=O)N(c3ccc(NC(C)=O)cc3)N=C2c2ccccc2)ccc1O returned tim10-1 inh inactive, PfHsp90 set2 inactive, Mot1-301 SUMO inactive, TIM10 inh inactive and tim23-1 inh inactive.
Screening O=[N+]([O-])c1ccc(Sc2ccccc2)nc1 returned tim10-1 inh inactive, PfHsp90 set2 inactive, Mot1-301 SUMO inactive, TIM10 inh inactive and tim23-1 inh inactive.
`O=C(CCc1ccccc1)Nc1cccnc1` gave tim10-1 inh inactive, PfHsp90 set2 inactive, Mot1-301 SUMO inactive, TIM10 inh inactive and tim23-1 inh inactive.
